These results are taken from article PMC12864922, “TDP-43 directly inhibits mRNA accumulation in neurites through modulation of mRNA stability”.

The full ranking holds about 9,900 sequences; the median of “r (bound/input frequency ratio)” is about 0.7, and the highest 2% start at about 6.5. Many of the other results were omitted from the sample, so the highest values are more common in it than they were.

First the molecules themselves.
B1: ENSMUSG00000031028.199|Tub (ssRNA)
RNA: GGGAGUUCUACAGUCCGACGAUCGCUUCGAUAUCCGCAUGCUAACCUGCUAGGGUCUAUUCUGCAUGUCCUUUCUCUUCCCAGUUCCAGAGAUGAAACCCCUCCGAGUUAAUGUAUAAGGUUGGAAACCUUUCAGUAGGGAAUCAGGCAGUUCCCUGUUGAAAGUUGUCUGAGUUUUUGCACACCAUUCUGAUCUGAUGUGGCCUGUGCCUGGCUCCUCUAUGAGGACUUCGAGCUGUGCACAGACCUUAGCAGGACCACUGCACACUUUGUGUCUGUGUGACAGGCAGCCCAAGGGUUCUGGCUCUUGCGGUCGCACUAGUGUGGAAUUCUCGGGUGUCAAGG
B2: ENSMUSG00000090935.60|Synj2bp (ssRNA)
RNA: GGGAGUUCUACAGUCCGACGAUCGCUUCGAUAUCCGCAUGCUAAUUACCUGCACCUGGAUAUGGGACAGUAGGCUUUUACACUGUUCUUGUGAAUAGGUUUGUAAGCUUCAAAGUCUGCUUUACUUUAUCUUCUGUUAUGAUUGCCUUUGUCAGCAUAGGCAGGAGUCCUUUAGGAUUUCUGCCUAUCAGUAAAAGAAGUAUGUAACCCAAGUUCUACCUUCAGUGGAUUAAAGUUUCAUUAAGUGAAAAUGGAAAGAAAGUAGAAUUACUUGGUAAGAGGCCAAAUGAGGAUACAGAGGCUGCUCUUGCGGUCGCACUAGUGUGGAAUUCUCGGGUGUCAAGG
B3: ENSMUSG00000042529.476|Kcnj12 (ssRNA)
RNA: GGGAGUUCUACAGUCCGACGAUCGCUUCGAUAUCCGCAUGCUAAGAUGUAGGCAACAAGACUAGACCACAUUAAAUGCAUUUUGAUCUCUUUGAAUGCUACUGUGUUGAGAUGUGCGUCUCACUGGCCUCUGCCUGCCUCUCCCGCCUGCGGAGCACUUACACUUCCUGGGGCCCCUGCAGCUGGACCAUGUACAGGGCUCCCUGGGGCUUGUCCUCAGGGGCAGAGAAGGACAUGGUGGCAGCAGCACUGAGAACAGGAGCAUGGCCUCUCUCAGACCCCAGGGCAGUCAUUCAGUCUUUUCCUCUUGCGGUCGCACUAGUGUGGAAUUCUCGGGUGUCAAGG
B4: ENSMUSG00000058297.104|Spock2 (ssRNA)
RNA: GGGAGUUCUACAGUCCGACGAUCGCUUCGAUAUCCGCAUGCUAACCACGGUCUUGUGGUGAUGAGGCAGGACCUGUACACACAGCAAGGCUUACUAUCCGUCUCCUGACAUCCGAAGAGCUCGUCGCAGGUGUGUCUAAUGGCCCUUGGGCUGCACGUGGUUAAGCAUAGCUGUCUCUGUGGCCCAACACAAAGAGGUAAACUUACUUAAAACACAGGGGUUUUGUUGCUGUUUGUUUUUUGUUAGUUUGUUUGUUGAUAAUUGGAUUGAGGAGUUAAUCCUCUGUCACAAUGUCAAAAGCAUCUCUUGCGGUCGCACUAGUGUGGAAUUCUCGGGUGUCAAGG
B5: ENSMUSG00000043670.53|Diras1|229:234 (ssRNA)
RNA: GGGAGUUCUACAGUCCGACGAUCGCUUCGAUAUCCGCAUGCUACCUACAGUAAGGUUGGGCUCCAUCCCUGCCUCUUCACACCUCCAUAGCUUCAUCCUUUGCAGACCUCUCCCUCUAUAUCUCUUUGCUCCCCCACCCCCAUUCUAUCUGCACCCCACAACCACACACUGGAGGUUUGAUCCCUGUGGAUCUGAAAACAGGGACCUGGCUAAGGAACUGCUCAUCCCAGUCAGGCCCAGAGAGGUUACCUUGCCUCUCCAUCUCUGUCCCACACACCCCAGCCAUGCCCACUGUCCCUGUCCCUCUUGCGGUCGCACUAGUGUGGAAUUCUCGGGUGUCAAGG
B6: ENSMUSG00000029636.33|Wasf3|33:37;79:83 (ssRNA)
RNA: GGGAGUUCUACAGUCCGACGAUCGCUUCGAUAUCCGCAUGCUAUCCCUGUAGCUUUAGUCCCUUUUGUAUUAACACACACAUUUGCUUCUGCACAUCCUUCUGGAUUUGUUGAGUAUUUACACACAAAUACUUAAGUGCCACAGAACACAGCACACCGUGCUGCACACCAGGAAACUCGCAGUAUUAGUGCAUCACCCUGGAACAGCAUCUUGCUUCCCUCUCAGCCGUGAGAGUCCCCUCUCCUGUCCAUCCUGAUUUGGUGGGCUUGCCACGUAUCUGCGCAGCUGCCCCACGUCAGCUCUCUCUUGCGGUCGCACUAGUGUGGAAUUCUCGGGUGUCAAGG
B7: ENSMUSG00000004113.19|Cacna1b|119:123 (ssRNA)
RNA: GGGAGUUCUACAGUCCGACGAUCGCUUCGAUAUCCGCAUGCUAACCCUUACCUAGGGCAGCGUCUGGACAGUGAGGCCUCCGCCCACACCCUGCCUGAGGAUACACUCACCUUUGAAGAGGCAGUGGCCACCAACUCUGGCCGCUCCUCCAGGACUUCCUAACACACCUCCCUCACUUCCCAAUCCCACCCUCUCCGCCGUGUACCCAAUGGCUAUCACUGCACUUUGGGACUCAGCACUGGCGUCCGGGCGCGGCACAGCUACCACCACCCCGAUCAGGACCACUGGUGCUAGCUGCACCACCUCUUGCGGUCGCACUAGUGUGGAAUUCUCGGGUGUCAAGG
B8: ENSMUSG00000028439.137|Fam219a (ssRNA)
RNA: GGGAGUUCUACAGUCCGACGAUCGCUUCGAUAUCCGCAUGCUAUGCAUCUGUCUCUCUGCCUCAUCCCCACACCGCCCUGCCACCCCCAGUCUUCUGUCUAUUGGUUCCAGGCUGGAAGCAAGAGAUAAGGCUGGCCUCCUGUGCCCCAUUGCCAUUUCACCCUAGCUCAAAGUCCAGGAGCCAGGCUUCCAGAAAGGCUCUUCAAGAGCAAGCUUAAGGAAAUACAGUGAGCCAAGUGGCUGUAUGAUAUGGUAUGGUAUGGUAUGGUAUGGUAUGGUAUGGUAUGCACAUGUGUGUGCAUGCUCUUGCGGUCGCACUAGUGUGGAAUUCUCGGGUGUCAAGG
B9: ENSMUSG00000028439.141|Fam219a (ssRNA)
RNA: GGGAGUUCUACAGUCCGACGAUCGCUUCGAUAUCCGCAUGCUACCACACCGCCCUGCCACCCCCAGUCUUCUGUCUAUUGGUUCCAGGCUGGAAGCAAGAGAUAAGGCUGGCCUCCUGUGCCCCAUUGCCAUUUCACCCUAGCUCAAAGUCCAGGAGCCAGGCUUCCAGAAAGGCUCUUCAAGAGCAAGCUUAAGGAAAUACAGUGAGCCAAGUGGCUGUAUGAUAUGGUAUGGUAUGGUAUGGUAUGGUAUGGUAUGGUAUGCACAUGUGUGUGCAUGUGUGUGUGCCUGUGUGUGUGCGUGCUCUUGCGGUCGCACUAGUGUGGAAUUCUCGGGUGUCAAGG
B10: ENSMUSG00000028439.147|Fam219a (ssRNA)
RNA: GGGAGUUCUACAGUCCGACGAUCGCUUCGAUAUCCGCAUGCUAGGUUCCAGGCUGGAAGCAAGAGAUAAGGCUGGCCUCCUGUGCCCCAUUGCCAUUUCACCCUAGCUCAAAGUCCAGGAGCCAGGCUUCCAGAAAGGCUCUUCAAGAGCAAGCUUAAGGAAAUACAGUGAGCCAAGUGGCUGUAUGAUAUGGUAUGGUAUGGUAUGGUAUGGUAUGGUAUGGUAUGCACAUGUGUGUGCAUGUGUGUGUGCCUGUGUGUGUGCGUGUGCGUGUGUGUAUGUGUGUGCGUGUGUGUGUGUGUGCUCUUGCGGUCGCACUAGUGUGGAAUUCUCGGGUGUCAAGG
B11: ENSMUSG00000028439.148|Fam219a (ssRNA)
RNA: GGGAGUUCUACAGUCCGACGAUCGCUUCGAUAUCCGCAUGCUAAGGCUGGAAGCAAGAGAUAAGGCUGGCCUCCUGUGCCCCAUUGCCAUUUCACCCUAGCUCAAAGUCCAGGAGCCAGGCUUCCAGAAAGGCUCUUCAAGAGCAAGCUUAAGGAAAUACAGUGAGCCAAGUGGCUGUAUGAUAUGGUAUGGUAUGGUAUGGUAUGGUAUGGUAUGGUAUGCACAUGUGUGUGCAUGUGUGUGUGCCUGUGUGUGUGCGUGUGCGUGUGUGUAUGUGUGUGCGUGUGUGUGUGUGUGUGUUGUCUCUUGCGGUCGCACUAGUGUGGAAUUCUCGGGUGUCAAGG
B12: ENSMUSG00000028439.140|Fam219a (ssRNA)
RNA: GGGAGUUCUACAGUCCGACGAUCGCUUCGAUAUCCGCAUGCUAUCAUCCCCACACCGCCCUGCCACCCCCAGUCUUCUGUCUAUUGGUUCCAGGCUGGAAGCAAGAGAUAAGGCUGGCCUCCUGUGCCCCAUUGCCAUUUCACCCUAGCUCAAAGUCCAGGAGCCAGGCUUCCAGAAAGGCUCUUCAAGAGCAAGCUUAAGGAAAUACAGUGAGCCAAGUGGCUGUAUGAUAUGGUAUGGUAUGGUAUGGUAUGGUAUGGUAUGGUAUGCACAUGUGUGUGCAUGUGUGUGUGCCUGUGUGUGCUCUUGCGGUCGCACUAGUGUGGAAUUCUCGGGUGUCAAGG
B13: ENSMUSG00000028439.138|Fam219a (ssRNA)
RNA: GGGAGUUCUACAGUCCGACGAUCGCUUCGAUAUCCGCAUGCUAUGUCUCUCUGCCUCAUCCCCACACCGCCCUGCCACCCCCAGUCUUCUGUCUAUUGGUUCCAGGCUGGAAGCAAGAGAUAAGGCUGGCCUCCUGUGCCCCAUUGCCAUUUCACCCUAGCUCAAAGUCCAGGAGCCAGGCUUCCAGAAAGGCUCUUCAAGAGCAAGCUUAAGGAAAUACAGUGAGCCAAGUGGCUGUAUGAUAUGGUAUGGUAUGGUAUGGUAUGGUAUGGUAUGGUAUGCACAUGUGUGUGCAUGUGUGUGCUCUUGCGGUCGCACUAGUGUGGAAUUCUCGGGUGUCAAGG

The target in this test is TDP-43 (Homo sapiens, UniProt Q13148 1-414). The test is described as follows: RNA Bind-n-Seq with designed 260-mer pool; 25 mM Tris-HCl, 150 mM KCl, 3 mM MgCl2, BSA (printed 500 mg/mL), 20 units/mL SUPERase IN; pH not stated; 500 nM RNA pool, 1 h, 4 C; TDP-43 5, 50, 500 nM; high values mean tight binding. The following applies: protein: recombinant; tags: SBP (GST cleaved off with PreScission; pGEX-GST-SBP). An outline of the steps: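 An in vitro-transcribed pool of 260-nt 3′ UTR oligos (500 nM) was incubated for 1 h at 4 °C with recombinant SBP-tagged TDP-43 at 5, 50 or 500 nM held on streptavidin beads. The buffer contained 25 mM Tris-HCl, 150 mM KCl, 3 mM MgCl2, BSA and SUPERase IN. Biotin-eluted bound RNA was sequenced, and binding, R, is each oligo's normalized read abundance in the bound sample over that in input.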
TDP-43, sequence (Q13148 whole entry): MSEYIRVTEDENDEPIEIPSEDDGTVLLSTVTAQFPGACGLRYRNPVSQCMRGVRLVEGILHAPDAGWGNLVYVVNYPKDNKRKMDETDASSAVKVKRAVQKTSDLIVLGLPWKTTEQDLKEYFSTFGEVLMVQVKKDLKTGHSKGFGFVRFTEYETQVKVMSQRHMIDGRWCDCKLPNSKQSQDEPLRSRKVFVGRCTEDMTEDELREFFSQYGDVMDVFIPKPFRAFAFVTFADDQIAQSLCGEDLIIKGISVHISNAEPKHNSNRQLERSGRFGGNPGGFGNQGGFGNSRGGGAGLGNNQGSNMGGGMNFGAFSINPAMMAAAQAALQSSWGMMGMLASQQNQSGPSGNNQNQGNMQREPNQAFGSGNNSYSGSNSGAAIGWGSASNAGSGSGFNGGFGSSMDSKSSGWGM
B1: the binding signal was 1.55 R (bound/input frequency ratio). Then B2, with 0.778 R (bound/input frequency ratio). With B3, the binding signal is 0.564 R (bound/input frequency ratio). As to B4, the binding signal is 0.391 R (bound/input frequency ratio). Take B5: the binding signal was 2.98 R (bound/input frequency ratio).

Consider B6, for which the binding signal was 0.758 R (bound/input frequency ratio). Then B7, with 1.6 R (bound/input frequency ratio); and B8, with 1.7 R (bound/input frequency ratio); and B9, with 3.58 R (bound/input frequency ratio). For B10, the binding signal is 7.43 R (bound/input frequency ratio).

In the case of B11, the binding signal is 7.16 R (bound/input frequency ratio). B12: the binding signal is 2.02 R (bound/input frequency ratio). Then B13, with 1.6 R (bound/input frequency ratio).
